Where “and” joins values, the source holds several entries; their conditions need not be identical. Equal entries are not always repeated. Some structures have more than one record in an assay (separate samples or runs), and their calls can disagree. Calls of active or inactive are those of the source. The calls were made as follows: active = hit-call score of the fitted dose curve at least 0.9, where 1 is the maximum; inactive = score below 0.9.
What was measured:
[1] = CEETOX_H295R_PROG: CeeTox H295R High-throughput Steroidogenesis Assay for Progesterone (PROG) (AID 2283442); details: actives raise or lower the signal;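 as to AC50: human H295R adrenal cells primed with 10 µM forskolin before dosing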
Outline: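 H295R adrenal cells prestimulated 48 h with 10 uM forskolin, then exposed 48 h to test chemical in 0.1% DMSO. Progesterone in medium quantified by HPLC-MS/MS after MTBE extraction; viability checked by MTT in same wells.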

[2] = CEETOX_H295R_DOC: CeeTox H295R High-throughput Steroidogenesis Assay for DOC (AID 2283439); details: actives raise or lower the signal
Outline: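 H295R, fsk 10 uM ×48 h pre, cmpd ×48 h (0.1% DMSO). Media → MTBE extr. → LC-MS/MS, DOC. Bidirectional fit vs DMSO; MTT viability same wells, re-test diluted if <70%.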

[3] = CEETOX_H295R_ESTRADIOL: CeeTox H295R High-throughput Steroidogenesis Assay for Estradiol (AID 2283440); details: actives raise or lower the signal;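 also: estradiol secreted into medium quantified by LC-MS/MS after dansyl derivatisation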
Outline: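 H295R cells pre-stimulated 48 h with 10 uM forskolin, then exposed 48 h to chemical in 0.1% DMSO. Medium estradiol quantified by MTBE extraction, dansyl derivatisation and HPLC-MS/MS; bidirectional fit versus DMSO; MTT viability required >/=70%.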

[4] = CEETOX_H295R_ESTRONE: CeeTox H295R High-throughput Steroidogenesis Assay for Estrone (AID 2283441); details: actives raise or lower the signal;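 also: estrone secreted into medium measured by LC-MS/MS after dansyl derivatization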;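 as to AC50: human adrenal H295R cells prestimulated with forskolin for two days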
Outline: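 Forskolin-stimulated H295R cells are treated 48 h with chemical, and estrone in the medium is measured by LC-MS/MS. Activity is fitted in both directions relative to DMSO controls, with chemicals diluted until MTT viability reaches at least 70%.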

[5] = read-out: Tumor necrosis factor receptor superfamily member 6 (Homo sapiens) (UniProt P25445); test: LTEA_HepaRG_FAS: Life Technologies and Expression Analysis (LTEA) Assay for Fas cell surface death receptor (FAS) using HepaRG (AID 2283447); details: mRNA level, 48 h; actives raise or lower the signal
Outline: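 Differentiated human HepaRG cells, pre-cultured 48 h, were exposed in duplicate for 48 h to 8-point half-log concentrations (top 100 uM, 0.5% DMSO) in serum-free induction medium; FAS mRNA measured by qRT-PCR, normalized to ACTB/GAPDH/POLR2A, bidirectional fit versus DMSO.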

[6] = read-out: Fatty acid synthase (Homo sapiens) (UniProt P49327); test: LTEA_HepaRG_FASN: Life Technologies and Expression Analysis (LTEA) Assay for Fatty Acid Synthase (FASN) using HepaRG (AID 2283448); details: mRNA level, 48 h; actives raise or lower the signal
Outline: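 In human HepaRG cultures, 48 h chemical exposure (up to 100 uM, 0.5% DMSO) preceded TaqMan qRT-PCR of FASN.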

[7] = read-out: Cyclin Dependent Kinase Inhibitor 1A (CDKN1A), CDKN1A (gene 1026); test: LTEA_HepaRG_CDKN1A: Life Technologies and Expression Analysis (LTEA) Assay for Cyclin Dependent Kinase Inhibitor 1A (CDKN1A) using HepaRG (AID 2283450); details: mRNA level, 48 h; actives raise or lower the signal
Outline: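 Differentiated HepaRG cells in serum-free induction medium, exposed 48 h in duplicate to eight half-log concentrations up to 100 uM in 0.5% DMSO. mRNA measured by TaqMan qRT-PCR, normalized to ACTB, GAPDH, POLR2A; bidirectional fit versus DMSO.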

[8] = read-out: Cyclin D1 (CCND1), CCND1 (gene 595); test: LTEA_HepaRG_CCND1: Life Technologies and Expression Analysis (LTEA) Assay for Cyclin D1 (CCND1) using HepaRG (AID 2283451); details: mRNA level, 48 h; actives raise or lower the signal;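 as to AC50: TaqMan qRT-PCR transcript level normalised to ACTB GAPDH and POLR2A housekeeping genes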
Outline: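 Differentiated HepaRG cells exposed 48 h in serum-free induction medium to eight half-log concentrations from 100 uM top, 0.5% DMSO, duplicates. CCND1 mRNA measured by Fluidigm TaqMan qRT-PCR, normalised to ACTB, GAPDH, POLR2A; bidirectional fit.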

[9] = read-out: catalase (CAT), CAT (gene 847); test: LTEA_HepaRG_CAT: Life Technologies and Expression Analysis (LTEA) Assay for catalase (CAT) using HepaRG (AID 2283452); details: mRNA level, 48 h; actives raise or lower the signal;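 as to AC50: TaqMan qRT-PCR signal normalized to ACTB GAPDH and POLR2A housekeeping genes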
Outline: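 Differentiated HepaRG cells in serum-free induction medium were dosed 48 h in duplicate, eight half-log concentrations from 100 uM in 0.5% DMSO. Transcript measured by TaqMan qRT-PCR, normalised to ACTB/GAPDH/POLR2A, fitted bidirectionally against DMSO.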

[10] = read-out: flavin-containing dimethylaniline monooxygenases 3 (FMO3), FMO3 (gene 2328); test: LTEA_HepaRG_FMO3: Life Technologies and Expression Analysis (LTEA) Assay for flavin-containing dimethylaniline monooxygenases 3 (FMO3) using HepaRG (AID 2283453); details: mRNA level, 48 h; actives raise or lower the signal;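 as to AC50: FMO3 transcript by TaqMan qRT-PCR normalized to ACTB GAPDH and POLR2A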
Outline: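 Eight-point concentration-response in serum-free HepaRG cultures (top 100 uM, 0.5% DMSO, 48 h). Read-out: FMO3 mRNA level normalized to three endogenous control genes, fitted bidirectionally versus vehicle.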

[11] = read-out: Cytochrome P450 (CYP1A1), CYP1A1 (gene 1543); test: LTEA_HepaRG_CYP1A1: Life Technologies and Expression Analysis (LTEA) Assay for Cytochrome P450 (CYP1A1) using HepaRG (AID 2283454); details: mRNA level, 48 h; actives raise or lower the signal
Outline: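 Differentiated human HepaRG cells, after 48 h plating, exposed in duplicate for 48 h in serum-free induction medium to 8 half-log concentrations up to 100 uM in 0.5% DMSO. CYP1A1 mRNA by qRT-PCR, normalized to ACTB/GAPDH/POLR2A; bidirectional fit versus DMSO.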

[12] = read-out: CFLAR gene, CFLAR (gene 8837); test: LTEA_HepaRG_CFLAR: Life Technologies and Expression Analysis (LTEA) Assay for CFLAR gene using HepaRG (AID 2283455); details: mRNA level, 48 h; actives raise or lower the signal
Outline: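 Gain- or loss-of-signal changes in CFLAR transcript were fitted bidirectionally relative to 0.5% DMSO. Cells (HepaRG, duplicate wells) were dosed for 48 h across eight half-log concentrations topping at 100 uM; quantitation by TaqMan qRT-PCR.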

[13] = read-out: Forkhead box O1 (FOXO1), FOXO1 (gene 2308); test: LTEA_HepaRG_FOXO1: Life Technologies and Expression Analysis (LTEA) Assay for Forkhead box O1 (FOXO1) using HepaRG (AID 2283456); details: mRNA level, 48 h; actives raise or lower the signal
Outline: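 Using one lot of HepaRG hepatic cells kept in 0.5% DMSO, the team applied test chemicals in duplicate, half-log dilutions from 100 uM, for 48 h. Expression, normalised to ACTB/GAPDH/POLR2A, was compared with vehicle in either direction.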

[14] = read-out: growth arrest and DNA damage 45 (GADD45A), GADD45A (gene 1647); test: LTEA_HepaRG_GADD45A: Life Technologies and Expression Analysis (LTEA) Assay for growth arrest and DNA damage 45 (GADD45A) using HepaRG (AID 2283458); details: mRNA level, 48 h; actives raise or lower the signal
Outline: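 Eight-point concentration-response in HepaRG cells: 48 h chemical exposure, 0.5% DMSO vehicle, top dose 100 uM. Normalized qRT-PCR mRNA readout with bidirectional fitting relative to DMSO.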

[15] = read-out: Forkhead box O3 (FOXO3), FOXO3 (gene 2309); test: LTEA_HepaRG_FOXO3: Life Technologies and Expression Analysis (LTEA) Assay for Forkhead box O3 (FOXO3) using HepaRG (AID 2283459); details: mRNA level, 48 h; actives raise or lower the signal
Outline: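 Gene-expression endpoint: FOXO3 transcript level by qRT-PCR in HepaRG cultures treated 48 h with chemicals up to 100 uM (half-log, 0.5% DMSO vehicle).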

[16] = read-out: ABC Transporter (ABCB1), ABCB1 (gene 5243); test: LTEA_HepaRG_ABCB1: Life Technologies and Expression Analysis (LTEA) Assay for ABC Transporter (ABCB1) using HepaRG (AID 2283460); details: mRNA level, 48 h; actives raise or lower the signal
Outline: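 Human liver HepaRG line treated 48 h with up to 100 uM compound (eight half-log points, 0.5% DMSO); ABCB1 mRNA change fitted bidirectionally against DMSO controls.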

[17] = read-out: growth arrest and DNA damage 45 (GADD45B), GADD45B (gene 4616); test: LTEA_HepaRG_GADD45B: Life Technologies and Expression Analysis (LTEA) Assay for growth arrest and DNA damage 45 (GADD45B) using HepaRG (AID 2283461); details: mRNA level, 48 h; actives raise or lower the signal
Outline: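 Differentiated human HepaRG cells in serum-free induction medium exposed 48 h in duplicate to eight concentrations, top 100 uM, half-log steps, 0.5% DMSO. GADD45B mRNA by TaqMan qRT-PCR, normalized to ACTB, GAPDH, POLR2A; bidirectional fit versus DMSO.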

[18] = read-out: ABC Transporter (ABCC3), ABCC3 (gene 8714); test: LTEA_HepaRG_ABCC3: Life Technologies and Expression Analysis (LTEA) Assay for ABC Transporter (ABCC3) using HepaRG (AID 2283462); details: mRNA level, 48 h; actives raise or lower the signal
Outline: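 Differentiated human HepaRG cells exposed 48 h in serum-free induction medium, 0.5% DMSO vehicle, 8-point half-log series to 100 uM in duplicate. ABCC3 mRNA by qRT-PCR, normalised to ACTB, GAPDH, POLR2A; bidirectional fit vs DMSO.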

[19] = CEETOX_H295R_TESTO: CeeTox H295R High-throughput Steroidogenesis Assay for Testosterone (TESTO) (AID 2283457); details: actives raise or lower the signal;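 as to AC50: cells exposed to chemicals for 48 h before medium collection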
Outline: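 H295R adrenal cells, passage ≤10, exposed to chemicals for 48 h. Testosterone in medium measured by MTBE extraction and HPLC-MS/MS against a 7-point standard curve. Bidirectional fit versus DMSO; MTT viability checked in the same wells.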

[20] = read-out: Cyclin D2 (CCND2), CCND2 (gene 894); test: LTEA_HepaRG_CCND2: Life Technologies and Expression Analysis (LTEA) Assay for Cyclin D2 (CCND2) using HepaRG (AID 2283449); details: mRNA level, 48 h; actives raise or lower the signal;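 also: CCND2 transcript measured by TaqMan qRT-PCR and normalised to three housekeeping genes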
Outline: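 In this HepaRG study, an eight-point concentration series (max 100 uM, 0.5% DMSO) is applied for 48 h. CCND2 mRNA change is derived by qRT-PCR normalised to ACTB, GAPDH and POLR2A.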

Measured: AC50

Chain of Fatty acid synthase (Homo sapiens) (P49327 whole entry, looked up): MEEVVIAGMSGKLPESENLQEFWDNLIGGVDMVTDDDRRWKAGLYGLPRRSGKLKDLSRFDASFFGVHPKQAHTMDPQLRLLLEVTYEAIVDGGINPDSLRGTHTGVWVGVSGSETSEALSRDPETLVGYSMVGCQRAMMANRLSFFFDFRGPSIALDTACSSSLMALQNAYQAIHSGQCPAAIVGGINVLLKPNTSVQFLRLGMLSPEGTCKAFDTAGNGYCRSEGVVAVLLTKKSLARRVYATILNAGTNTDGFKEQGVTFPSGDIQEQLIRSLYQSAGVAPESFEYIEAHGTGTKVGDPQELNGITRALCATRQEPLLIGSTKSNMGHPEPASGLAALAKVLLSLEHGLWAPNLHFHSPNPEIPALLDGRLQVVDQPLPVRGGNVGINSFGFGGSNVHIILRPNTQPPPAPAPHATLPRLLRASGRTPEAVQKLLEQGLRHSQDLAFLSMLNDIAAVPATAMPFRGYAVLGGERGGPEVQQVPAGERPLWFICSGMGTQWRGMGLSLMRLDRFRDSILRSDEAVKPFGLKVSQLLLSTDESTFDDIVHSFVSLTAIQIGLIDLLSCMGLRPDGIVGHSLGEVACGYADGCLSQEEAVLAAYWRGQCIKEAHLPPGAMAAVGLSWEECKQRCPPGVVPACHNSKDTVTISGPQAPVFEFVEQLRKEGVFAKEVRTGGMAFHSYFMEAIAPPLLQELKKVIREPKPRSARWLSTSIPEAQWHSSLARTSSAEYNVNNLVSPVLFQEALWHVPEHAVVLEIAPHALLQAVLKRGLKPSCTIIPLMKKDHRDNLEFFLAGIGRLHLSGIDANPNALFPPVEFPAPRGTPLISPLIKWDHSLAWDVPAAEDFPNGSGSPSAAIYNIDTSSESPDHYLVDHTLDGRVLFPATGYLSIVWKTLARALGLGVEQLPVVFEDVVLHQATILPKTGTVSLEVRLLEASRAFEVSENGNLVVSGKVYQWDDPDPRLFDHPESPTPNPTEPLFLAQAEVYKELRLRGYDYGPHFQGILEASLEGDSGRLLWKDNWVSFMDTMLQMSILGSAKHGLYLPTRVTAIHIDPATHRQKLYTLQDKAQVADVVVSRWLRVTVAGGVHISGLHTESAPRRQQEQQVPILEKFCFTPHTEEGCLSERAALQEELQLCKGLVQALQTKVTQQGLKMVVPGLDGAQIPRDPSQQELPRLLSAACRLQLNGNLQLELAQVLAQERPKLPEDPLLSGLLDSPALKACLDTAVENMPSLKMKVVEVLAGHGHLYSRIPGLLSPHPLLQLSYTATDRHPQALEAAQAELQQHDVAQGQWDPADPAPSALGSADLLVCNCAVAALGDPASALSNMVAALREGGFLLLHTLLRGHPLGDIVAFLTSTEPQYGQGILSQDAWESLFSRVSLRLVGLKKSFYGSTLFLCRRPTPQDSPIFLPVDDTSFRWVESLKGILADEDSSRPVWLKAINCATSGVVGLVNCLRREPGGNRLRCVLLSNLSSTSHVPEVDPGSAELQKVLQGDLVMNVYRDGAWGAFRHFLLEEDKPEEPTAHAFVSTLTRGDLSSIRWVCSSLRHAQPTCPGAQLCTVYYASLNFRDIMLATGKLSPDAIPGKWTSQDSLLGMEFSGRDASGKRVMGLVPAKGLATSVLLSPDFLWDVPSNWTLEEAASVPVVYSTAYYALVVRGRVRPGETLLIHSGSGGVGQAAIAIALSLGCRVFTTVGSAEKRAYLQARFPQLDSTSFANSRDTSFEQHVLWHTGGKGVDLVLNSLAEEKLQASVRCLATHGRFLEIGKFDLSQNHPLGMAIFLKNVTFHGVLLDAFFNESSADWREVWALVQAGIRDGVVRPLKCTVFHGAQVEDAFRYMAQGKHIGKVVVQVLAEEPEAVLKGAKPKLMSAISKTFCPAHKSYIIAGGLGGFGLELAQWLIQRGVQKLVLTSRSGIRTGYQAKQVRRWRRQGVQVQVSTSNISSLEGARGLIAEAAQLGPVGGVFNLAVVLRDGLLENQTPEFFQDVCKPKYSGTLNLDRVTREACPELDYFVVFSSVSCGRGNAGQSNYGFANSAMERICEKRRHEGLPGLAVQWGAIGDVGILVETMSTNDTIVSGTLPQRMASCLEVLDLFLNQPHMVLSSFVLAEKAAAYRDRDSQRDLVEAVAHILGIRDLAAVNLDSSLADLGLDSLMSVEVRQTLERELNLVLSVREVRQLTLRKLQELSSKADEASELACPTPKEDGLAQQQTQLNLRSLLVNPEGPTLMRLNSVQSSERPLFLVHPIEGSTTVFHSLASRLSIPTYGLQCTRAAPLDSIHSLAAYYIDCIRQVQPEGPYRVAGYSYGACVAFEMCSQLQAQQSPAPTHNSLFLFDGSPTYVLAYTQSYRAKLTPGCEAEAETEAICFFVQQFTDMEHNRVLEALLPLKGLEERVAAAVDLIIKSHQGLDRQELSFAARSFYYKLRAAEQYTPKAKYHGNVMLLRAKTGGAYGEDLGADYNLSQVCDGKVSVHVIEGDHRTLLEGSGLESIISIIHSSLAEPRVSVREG

CC(C)OC(=O)Nc1ccccc1
inactive: [1]

O=C(Nc1ccc2[nH]ccc2c1)c1cc2cc(F)ccc2n1Cc1cccc(F)c1
inactive: [3] | [4] | [5] | [7] | [12] | [13] | [15] | [17] | [18]
active: [2] 0.522 µM | [1] 4.84 µM | [6] 24.3 µM | [8] 39.5 µM | [9] 25.1 µM | [10] 26.3 µM | [11] 91.7 µM | [14] 20.7 µM | [16] 90.3 µM

C(=NC1CCCCC1)=NC1CCCCC1
inactive: [3] | [4] | [1]

COP(=O)(OC)O/C(=C\Cl)c1cc(Cl)c(Cl)cc1Cl
inactive: [1] | [19]

CC12CC1(C)C(=O)N(c1cc(Cl)cc(Cl)c1)C2=O (stereo not drawn)
inactive: [2] | [1] | [5] | [20] | [7] | [8] | [9] | [10] | [11] | [12] | [13] | [15] | [17] | [18]
active: [6] 5.61 µM | [19] 25.4 µM | [16] 8.58 µM

NNC(=S)NN
inactive: [3] | [4]
active: [1] 50 µM

CCOP(=S)(OCC)SCSP(=S)(OCC)OCC
active: [2] 1.37 µM | [1] 4.53 µM | [6] 90.8 µM | [11] 33.1 µM | [14] 0.0566 µM | [17] 0.0743 µM
inactive: [3] | [4] | [5] | [20] | [7] | [8] | [9] | [10] | [12] | [13] | [15] | [16] | [18]

Fc1ccc(C2(Cn3cncn3)OC2c2ccccc2Cl)cc1 (stereo not drawn)
inactive: [1]
active: [2] 2.08 µM | [3] 1.5 µM | [4] 2.03 µM

C=CC(=O)N(C)C
inactive: [2] | [3] | [4] | [1]

O=C(Cc1ccccc1)c1ccccc1
active: [1] 45.9 µM
inactive: [2]

CC1(C)CCC(Cc2ccc(Cl)cc2)C1(O)Cn1cncn1 (stereo not drawn)
active: [1] 0.0359 µM

Oc1ccc(-c2ccccc2)cc1
inactive: [2] | [4]

C[C@]12CCC(=O)C[C@@H]1CC[C@@H]1[C@@H]2CC[C@]2(C)[C@@H](O)CC[C@@H]12
inactive: [5] | [6] | [20] | [7] | [8] | [9] | [10] | [12] | [13] | [15] | [16] | [17] | [18]
active: [1] 1.08 µM | [11] 35.7 µM | [14] 0.00162 µM

COc1cc(-c2ccc(N)c(OC)c2)ccc1N
inactive: [1] | [5] | [6] | [20] | [7] | [8] | [9] | [10] | [12] | [13] | [14] | [15] | [16] | [17] | [18]
active: [1] 35.4 µM | [6] 55.6 µM | [8] 32.7 µM | [10] 72.6 µM | [11] 20.6 µM and 24.2 µM | [16] 50 µM | [17] 50 µM

CCOP(=S)(OCC)SCCS(=O)(=O)CC
active: [1] 19.2 µM
inactive: [2] | [3] | [4]

C[C@@H]1C[C@@H]([C@H](O)CC2CC(=O)NC(=O)C2)C(=O)[C@@H](C)C1
active: [6] 4.28 µM | [7] 13.2 µM | [8] 3.34 µM | [9] 12.4 µM | [10] 25.9 µM | [12] 13.4 µM | [14] 50 µM | [15] 34.3 µM | [16] 83.5 µM | [17] 22.3 µM | [18] 0.921 µM
inactive: [1] | [5] | [20] | [13]
